In all, about 360,000 compounds went through this assay and about 2,300 (0.64%) were called active. The sample as a whole holds a higher share of actives than the screen did. Unmarked numbers belong to inactive results. Cut-off read from the data, not from the text of the source: active = inhibition mostly above about 40% (no sharp cut-off); inactive = mostly below about 27%.
Biological target: Sentrin-specific protease 8 (Homo sapiens) (UniProt Q96LD8)
Assay: blockers of SENP8 deneddylase activity – biochemical, fluorescence, Nedd8 protein substrate, uHTS, primary screen (AID 602440)
Settings: recombinant SENP8, Nedd8 substrate fluorescence; at 20 µM; hits give high values

Sequence of Sentrin-specific protease 8 (Homo sapiens) (Q96LD8 whole entry, looked up): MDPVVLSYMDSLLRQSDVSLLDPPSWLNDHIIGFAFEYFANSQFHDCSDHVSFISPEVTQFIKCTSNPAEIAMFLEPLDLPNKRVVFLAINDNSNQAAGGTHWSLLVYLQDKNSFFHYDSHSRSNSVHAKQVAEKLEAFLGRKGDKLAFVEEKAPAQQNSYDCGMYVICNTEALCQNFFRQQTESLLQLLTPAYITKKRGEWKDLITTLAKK

Compound	inhibition
O=C(c1cc2cc(Br)cc(Br)c2oc1=O)N1CCOCC1	-4.2%
COc1ccc(S(=O)(=O)/N=C2\C=C(NS(=O)(=O)c3ccccc3)C(=O)c3ccccc32)cc1	70% (active)
COc1cc(C(=O)NC2CCN(Cc3ccccc3)CC2)cc(Cl)c1OC(C)C	3.3%
CC1CN(C(=O)c2ccccc2NS(=O)(=O)c2cccc([N+](=O)[O-])c2)CC(C)O1 (configuration not stated)	4.5%
COc1ccc(Br)cc1/C=N/Nc1ccc(S(=O)(=O)Nc2ccccc2C(=O)O)cc1[N+](=O)[O-]	46.4% (active)
Cc1ccccc1CN1CCN(C(=O)c2cccc(F)c2)CC1	17.2%
O=C(OCC(=O)N1CCN(c2ccccc2)CC1)c1ccc([N+](=O)[O-])s1	42.9% (active)
O=C(c1c(F)cccc1Cl)N1CCN(S(=O)(=O)c2ccc3c(c2)OCCCO3)CC1	5.8%
COC(=O)CCCC1=CC2=C(c3ccccc3)C(=O)C(C)(OC(=O)C3CCCC3)C(=O)C2=CN1c1ccc(OC)cc1 (configuration not stated)	-154%
CC(C)[C@H](NC(=O)N1c2ccccc2NC(=O)[C@@H]1C(C)C)C(=O)N[C@H](C(=O)O)c1ccccc1	37%
COC(=O)c1ccc2c(=O)n(CCN3CCOCC3)c(SCC(=O)Nc3cccc(OC)c3)nc2c1	14.9%
CN(C)S(=O)(=O)c1ccc(C(=O)NCC2(N3CCOCC3)CCCCC2)cc1	5.2%
CCOC(=O)N1CCN(C(=O)C[C@@H]2C[C@@]3(C(=O)OC)CC(C)(C)CC=C3N(Cc3ccco3)C2=O)CC1	26.3%
CC1(C(=O)Nc2cccc3c2CCCC3)CCN1C(=O)CCc1ccc(Cl)cc1Cl (configuration not stated)	10.4%
CCOC(=O)c1ccc(N2C(=O)CC(N(C)Cc3ccccc3)C2=O)cc1 (configuration not stated)	46.8% (active)
CCCNC(=O)CCn1cc(-c2ccc(OC)cc2)nc1CCN	-0.4%
O=C(NC1CCN(S(=O)(=O)c2ccc(F)cc2)CC1)c1ccccc1	15.3%
COc1ccccc1C1SCCN1C(=O)c1ccc([N+](=O)[O-])cc1 (configuration not stated)	8.4%
Cc1ccc(NS(=O)(=O)c2ccc3c(c2)oc(=O)n3C)c(C)c1	12.2%

Compound	inhibition
CSCC[C@H](NC(=O)CCCn1nnc2ccccc2c1=O)C(=O)O	38.5%
CCOC(=O)CNC(=O)/C=C/c1c(Cl)cccc1Cl	16.6%
COc1ccc(N2CCC(CNC(=S)Nc3c(C)cccc3C)C2)cc1 (configuration not stated)	9.9%
O=C(NC1CC1)C1=C[C@H](c2coc3ccccc3c2=O)C[C@H](OCCCCO)O1	-5%
O=c1ccn([C@@H]2O[C@H](CNS(=O)(=O)c3cc4ccccc4s3)[C@@H](O)[C@H]2O)c(=O)[nH]1	7.7%
CC(=O)NC(CC(=O)Nc1nccs1)c1ccccc1 (configuration not stated)	20.4%
CCN1C(=O)[C@H]2[C@@H](c3ccc(C(F)(F)F)cc3)N[C@]3(CCCN(Cc4ccc(Br)cc4)C3=O)[C@H]2C1=O	3.9%
CCCCn1c(N)c(N(CC(C)C)C(=O)c2ccc(Br)o2)c(=O)[nH]c1=O	-3.8%
COc1ccc(C(=O)c2c3ccc([N+](=O)[O-])cc3[n+]([O-])n2CCCN)cc1	48.4% (active)
Cc1ccc(C(=O)c2ccc(N3CCN(C)CC3)c([N+](=O)[O-])c2)cc1	47.4% (active)
CCC(=O)N1CCC(C(N)=O)(N2CCCCC2)CC1	23.1%
O=S(=O)(Nc1ccc(-n2cnnn2)cc1)c1ccc(Cl)cc1	5.5%
COC(=O)c1nc2n(n1)C(c1ccc([N+](=O)[O-])cc1)C(C(=O)Nc1ccc(Cl)cc1)=C(C)N2 (configuration not stated)	18.3%
COc1ccc(N(CC(=O)Nc2ccc(C)cc2C)S(=O)(=O)c2ccccc2[N+](=O)[O-])c(OC)c1	10.2%
CCOC(=O)C1CCCN(C(=O)c2ccc(N(C)C)cc2)CC1 (configuration not stated)	18.8%
Cc1ccc2c(=O)cc(C(=O)NCCc3ccc(S(N)(=O)=O)cc3)oc2c1C	12.8%
CC1CC2=C(CC1/C=N/NC(N)=S)C(C)(C)CCC2 (configuration not stated)	12.2%
CN(C)c1nc(NN)nc(Nc2ccc(F)cc2)n1	12.3%
COC(=O)[C@]12CCCCC=C1N(CCC1=CCCCC1)C(=O)[C@H](CC(=O)NCC1CCCCC1)C2	10.5%

Compound	inhibition
C#CCOc1ccccc1/C=C1/C(=O)ON=C1C	13.5%
CN=C(Nc1cccc(S(=O)(=O)N2CCOCC2)c1)c1ccccc1	9.5%
COc1cccc2c1C(=O)c1c(O)c3c(c(O)c1C2=O)CC(O)(C(C)=NNC(=O)c1ccc(Cl)c(Cl)c1)CC3OC1CC(N)C(O)C(C)O1 (configuration not stated)	46.6% (active)
COc1ccccc1CNC(=O)COC(=O)c1sc(C)nc1C	17.6%
CCOC(=O)c1sc2nc(C)nc(Nc3ccc(OC)c(OC)c3)c2c1C	-82.2%
O=P(O)(CP(=O)(c1ccccc1)c1ccccc1)c1ccccc1O	41.1% (active)
COc1ccc(OC)c(NC(=O)c2cccc(S(=O)(=O)N3CCN(C(C)=O)CC3)c2)c1	13.3%
Cc1cc(NC(=O)CN2C(=O)NC(CCc3ccccc3)C2=O)no1 (configuration not stated)	12.2%
COc1cc(C(C(=O)NC2CCCC2)N(C(=O)c2ccco2)c2ccccc2C(C)=O)cc(OC)c1OC (configuration not stated)	10.1%
CCOc1ccc(C(c2c(C)[nH][nH]c2=O)c2c(C)[nH][nH]c2=O)cc1OCC	53.9% (active)
CC(=O)NS(=O)(=O)c1ccccc1	0.5%
COc1ccc(CCNC(=O)CN(c2ccccc2)S(C)(=O)=O)cc1	13.5%
CN(C)c1ccc(/C=C/C(=O)c2ccc(O)cc2)cc1[N+](=O)[O-]	47.5% (active)
O=C1c2ccccc2C(=O)C1c1ccccc1	4.5%
COc1ccc(C(=O)NC(=S)N2CCNC(=O)C2CC(=O)OC(C)C)cc1 (configuration not stated)	-6.1%
CS(=O)(=O)N1CCN(c2ccc(C(=O)NC3C4CC5CC(C4)CC3C5)cc2[N+](=O)[O-])CC1 (configuration not stated)	13.8%
COC(=O)c1cc(NC2c3ccccc3C(=O)N2c2ccc(Cl)cn2)cc(C(=O)OC)c1 (configuration not stated)	-28%
Cc1cc2c(cc1C)N(C(=O)CN1C(=O)c3ccccc3C1=O)C(C)(C)c1ssc(=S)c1-2	41.6% (active)
CC(C)N(C(=O)[C@H]1C[C@H](CC(=O)NC(C)(C)C)C(=O)N2CCc3c([nH]c4ccc(Cl)cc34)[C@]12C)C(C)C	19%
